# Bioassay records deposited in PubChem by National Center for Advancing Translational Sciences (NCATS).
# Rows were chosen to be rich in hits. Some 14% of all compounds tested hit in one or more screens of this group.
# HSD17B inh – blocks hydroxysteroid 17-beta dehydrogenase activity | Q99714 | recombinant HSD17B10, NADH fluorescence kinetic | Potency, µM (top dose mostly 57.1 µM), for the others: at the highest dose activity change, negative = inhibition, hits mostly inhibitors | 7.6% of 75,000 active;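 also: the protocol describes HADH2 (HSD17B10) and not the HSD17B4 of the title; potency is read from the fitted curve at half-maximal effect; % is scaled to controls: 0 for no effect and ±100 for the full control effect; nearly all actives have a fitted effect of over 70% in size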
#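 Activity followed as NADH fluorescence increase (ex 360, em 450 nm) every 30 seconds for 4 min, using final 90 uM beta-hydroxybutyryl CoA and 1 mM NAD+. Recombinant His-tagged enzyme, 20 nM, pH 9.0 Tris buffer, 15 min compound preincubation.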
# 4-MU autofl – compounds fluorescent in 4-MU spectral region; max dye-equivalent concentration, M; compound autofluorescence, 340/450 nm, 4-MU equivalents; hits give high values; 11% of 59,000 active; in the data active = max dye-equivalent concentration above about 10 nM; inconclusive = mostly about 1.1 nM to 9.6 nM
#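 Compounds in 100 mM Tris, pH 8.0, incubated 15 min at room temperature, then fluorescence read at 340 nm excitation/450 nm emission. Signal converted to 4-MU dye-equivalent concentration using an on-plate six-point 4-MU standard curve.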
# CRE Fsk mod – CRE-bla signaling modulation under forskolin stimulation; 2.5% of 71,000 active; CHO CRE-bla reporter (cAMP response element driving beta-lactamase), forskolin EC10, beta-lactamase ratio; AID 662; Potency, µM (top dose mostly 38.2 µM), for the others: at the top dose activity change, negative = inhibition, most hits filed as activators; active = well fitted activation curve with a large enough effect in the signal ratio, with a control signal flat, not every such curve was filed as active; inconclusive = small, poorly fitted or top-dose-only effect, or effect the other way, or a change in a side signal; the % refers to the signal ratio; also: potency is read from the fitted curve at half-maximal effect; % of control where 0% means no effect
#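 CRE-bla CHO reporter cells treated with compound titration plus EC10 NKH 477 (water-soluble forskolin), incubated 3 h at 37 °C; CCF4 loading 2 h at room temperature, 460/530 nm emission ratio read, AC50 values derived for positive or negative modulators.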
# A350 autofl – compound fluoresces in the Alexa 350 spectral region. 11% of 59,000 active. max dye-equivalent concentration, M. Compound autofluorescence, 340/450 nm, Alexa 350 dye-equivalents; hits give high values. AID 590; in the data active = max dye-equivalent concentration above about 10 nM; inconclusive = mostly about 1.1 nM to 9.6 nM
# HADH2 inh – inhibitors of human HADH2 dehydrogenase; Potency, µM (series often up to 57.1 µM), without a hit: at the top dose activity change, negative = inhibition, hits mostly inhibitors; Q99714; recombinant HADH2, NADH fluorescence, beta-hydroxybutyryl-CoA; 3.4% of 73,000 active; also: potency is read from the fitted curve at half-maximal effect; % is scaled to controls: 0 for no effect and ±100 for the full control effect; nearly all actives have a fitted effect of over 60% in size
# Target sequence (Q99714 whole entry, looked up, one chain of several): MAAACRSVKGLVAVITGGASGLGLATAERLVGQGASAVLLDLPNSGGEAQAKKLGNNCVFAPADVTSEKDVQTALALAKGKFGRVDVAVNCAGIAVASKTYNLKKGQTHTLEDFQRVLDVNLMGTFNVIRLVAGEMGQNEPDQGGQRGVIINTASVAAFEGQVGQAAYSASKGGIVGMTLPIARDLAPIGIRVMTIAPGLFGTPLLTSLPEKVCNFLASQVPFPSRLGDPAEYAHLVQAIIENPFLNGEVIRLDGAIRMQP
#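 20 nM HADH2 + cpd, 15 min RT; add 1 mM NAD+/90 uM beta-hydroxybutyryl-CoA; kinetic fluorescence 360/450 nm, 4 min. Tris-HCl pH 9.0, 0.01% Tween-20.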
# AID923 – qHTS Assay for Allosteric/Competitive Inhibitors of Caspase-1: Spectroscopic Profiling in AFC Spectral Region; compound fluorescence, AFC spectral region (405/520 nm); Potency, µM (doses to about 57.5 µM), for inactives: top-dose fluorescence increase, actives largely listed as activators; 1.1% of 75,000 active; also: potency is read from the fitted curve at half-maximal effect; 0% is about no effect
#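 Baseline compound fluorescence (AFC region, 405 nm ex/520 nm em) taken from the intercept of kinetic reads with 50 nM caspase-1 and 5 uM Ac-WEHD-AFC; normalized to an on-plate AFC standard curve; compounds titrated up to 57 uM.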
# * = called active by the depositor; i = inactive; u = inconclusive; x = not tested or not shown; [ ] = another dose, or the depositor's remark. Unless noted, calls follow the shape of the dose curve; as a rule, active = well fitted curve in the direction sought with a large enough effect; inconclusive = small, poorly fitted or top-dose-only effect, or another doubt; inactive = no such curve, though single readings can be large; an effect the other way counts as inactive or inconclusive.
SMILES,HSD17B inh,4-MU autofl,CRE Fsk mod,A350 autofl,HADH2 inh,AID923
CN1CCN(S(=O)(=O)c2ccc(Sc3nc4ccccc4[nH]3)c3nsnc23)CC1,7%,u,-9%,1.4e-08M*,8%,-1%
O=c1oc2ccccc2c(O)c1CN1CCCCC1,15%,i,u,i,1%,-1%
CCOC(=O)CSC1=Nc2ccccc2C2=NC(CC(=O)NCc3ccc(OC)cc3)C(=O)N12 (stereo unspecified),-16%,1.9e-08M*,u,1.7e-08M*,-16%,-1%
CN(CCNC(=O)c1cc2c(=O)n(C)c3ccccc3c2n1C)Cc1ccccc1,u,x,u,x,u,-3%
CN(C)Cc1ccccc1-c1nc(NC2CCNCC2)c2ccccc2n1,15%,i,-4%,i,7%,3%
C=CCOc1ccccc1/C=c1\sc2nc(=O)c(C)nn2c1=O,25µM*,i,-2%,i,25µM*,-1%
CCC(C)C(NC)C(=O)O (stereo unspecified),1%,x,x,x,x,1%
CCCc1cc2c(c(NC(C)=O)n1)c(=O)oc1ccccc12,-9%,2.3e-08M*,u,2.1e-08M*,-3%,-3%
O=C(O)c1cc(-c2ccc(-c3ccccc3)cc2)nc2cc3ccccc3cc12,u,1.9e-08M*,6%[7.6 µM],2.1e-08M*,0%[11.4 µM],-2%[11.5 µM]
COC(=O)c1nc2n(n1)C(c1cc(OC)ccc1OC)C(C(=O)OC1CCCCC1)=C(C)N2 (stereo unspecified),-7%,i,u,i,-8%,0%
COc1cccc(-c2nc(NCc3ccc(OC)cc3OC)c3ccccc3n2)c1,-24%,i,19%,i,-15%,2%
CCSC1=C(C#N)C(c2ccccc2C)CC(=O)N1 (stereo unspecified),-7%,i,-2%,i,13%,-1%
CCN(CC)c1cc(C)c2cc(NC(=O)CNC(C)=O)ccc2n1,25µM*,1.5e-06M*,10%,1.4e-06M*,116%,1%
CC(=O)N1CCN(c2ccc(Nc3ncnc4c3oc3ccccc34)cc2)CC1,u,i,-5%,u,-18%,0%
CCN1C(=O)[C@H]2[C@H]3[C@H](O)[C@H](O)C/C(=N/OC[C@@H](O)[C@H]4O[C@H]5OC(C)(C)O[C@H]5[C@@H]4O)[C@@H]3CC[C@@H]2C1=O,2%[11.4 µM],x,x,x,-6%[11.4 µM],-1%[11.5 µM]
COCCCN=C(c1ccco1)n1c(=S)nc(-c2ccco2)n(CCCOC)c1=S,u,i,u,i,2.5µM*,9%
COc1cc(-c2nnc(SCC(=O)c3cc(C)n(CC4CCCO4)c3C)o2)cc(OC)c1OC (stereo unspecified),-11%,i,4µM*,i,5%,-4%
CCN(CC)C(=O)CSC1=Nc2ccccc2C2=NC(Cc3c[nH]c4ccccc34)C(=O)N12 (stereo unspecified),-1%,i,u,i,-2%,1%
O=C1C2CC=CCC2C(=O)N1c1ccc(Cc2ccncc2)cc1 (stereo unspecified),-3%,x,-2%,x,-3%,10%
C/C=C\C1=C(CO)C(=O)[C@@H]2OC2C1=O (stereo partly specified),u,x,x,x,4µM*,-1%[11.5 µM]
COC(=O)c1cc(OC)c(OC)c(OC)c1N,-16%,5.8e-08M*,u,7.4e-08M*,-11%,0%
Cc1ccc(Oc2ccc(OCC(=O)NC(C)C(=O)O)cc2)cc1 (stereo unspecified),2%,u,-9%,1.2e-08M*,0%,-1%
COc1ccc2[nH]c(=O)c(CN(C(=O)c3ccccn3)c3ccccc3)cc2c1,-15%,7e-08M*,-6%,9e-08M*,-20%,-1%
Cc1ccc(OCCN2CCN(C(=O)CCC(=O)Nc3nnc(C)s3)CC2)cc1,3%,i,7.9µM*,i,7%,-1%
O=c1[nH]c2ccccc2cc1-c1noc(-c2cccnc2)n1,7.9µM*,3e-07M*,2%,2.8e-07M*,-26%,2%
SMILES,HSD17B inh,4-MU autofl,CRE Fsk mod,A350 autofl,HADH2 inh,AID923
COc1cc(-c2nc(S(=O)(=O)c3ccc(C)cc3)c(N(C)C)o2)cc(OC)c1OC,-1%,i,2µM*,i,-3%,-1%
c1ccc(-c2ccc(-c3nc(-c4cccnc4)no3)cc2)cc1,25µM*,x,25%,x,26%,-1%
COc1ccc2oc(C(=O)C3CC3)c(NC(=O)CCCN3C(=O)c4ccccc4C3=O)c2c1,0%,x,5%,x,10%,0%
CCOC(=O)c1[nH]c2ccc(OC)cc2c1NC(=O)OC,20µM*,4.5e-08M*,14%,3.8e-08M*,u,0%
COc1ccc(OC)c(NC(=O)C2CCN(c3nc(C)cc(C)n3)CC2)c1,-8%,i,0%,i,2%,0%
Cc1ccc(S(=O)(=O)Cn2cnnn2)cc1,0%,i,-5%,u,-1%,0%
CN1C(=O)c2oc3ccccc3c(=O)c2C1c1ccccn1 (stereo unspecified),9%,i,u,i,-1%,0%
O=C(CN1CCOc2ccccc21)NCc1cccs1,1%,i,-24%,i,-6%,0%
COc1ccc(OC)c(C(=O)CSc2nnc(-c3ccc(OC)c(OC)c3)o2)c1,25µM*,2e-07M*,4%,2e-07M*,u,-1%
COc1ccc(CCNC(=O)CC2Nc3ccccc3NC2=O)cc1OC (stereo unspecified),u,2.4e-08M*,7%,2.3e-08M*,-5%,2%
CCn1c(=O)c(=O)[nH]c2cc(C(=O)Nc3ccc(S(=O)(=O)N4CCCC4)cc3)ccc21,42%,3.8e-08M*,2%,4.8e-08M*,-7%,0%
CC(=O)Nc1ccc2c(c1)/C(=C/c1ccc([N+](C)(C)C)cc1)c1ccccc1-2,5%[11.4 µM],i,6%[7.6 µM],i,-6%[11.4 µM],-1%[11.5 µM]
COc1ccc(CCNC(=O)c2sc(=S)n(C)c2N)cc1,u,6.9e-08M*,u,9.5e-08M*,7%,12%
CCSc1nc(N)c(C#N)c(-c2ccccc2Cl)c1C#N,x,i,x,u,x,x
Nc1nnc(SCC(=O)NC2CCCCC2)n1-c1ccccc1,13%,i,0%,i,11%,2%
O=C1C2=CC[C@@H]3C(=O)N(c4ccc(F)cc4F)C(=O)[C@H]3[C@H]2[C@H](O)[C@H]2O[C@H]12,-10%[11.4 µM],x,x,x,-8%[11.4 µM],6%[11.5 µM]
CCOC(=O)N/N=C1/C[C@@H](O)[C@@H](O)[C@@H]2[C@@H]3C(=O)N(C4CCCCC4)C(=O)[C@H]3CC[C@@H]12,-1%[11.4 µM],x,x,x,2%[11.4 µM],1%[11.5 µM]
COc1ccc(OC)c(-c2csc(N(Cc3ccco3)C(=O)c3cccs3)n2)c1,-21%,1.3e-08M*,10%,1.2e-08M*,-3%,2%
COc1cc(C=O)c([N+](=O)[O-])cc1OC,-23%,x,x,x,u,-1%
